# Over roughly 33,000 sequences, “E-score (-0.5 to 0.5)” has its median near -0.054; the highest 2% begin near 0.35. The full list was thinned out, with the highest values kept by preference.
# Target: T1, Stb5 (UniProt P38699)
# T1 sequence: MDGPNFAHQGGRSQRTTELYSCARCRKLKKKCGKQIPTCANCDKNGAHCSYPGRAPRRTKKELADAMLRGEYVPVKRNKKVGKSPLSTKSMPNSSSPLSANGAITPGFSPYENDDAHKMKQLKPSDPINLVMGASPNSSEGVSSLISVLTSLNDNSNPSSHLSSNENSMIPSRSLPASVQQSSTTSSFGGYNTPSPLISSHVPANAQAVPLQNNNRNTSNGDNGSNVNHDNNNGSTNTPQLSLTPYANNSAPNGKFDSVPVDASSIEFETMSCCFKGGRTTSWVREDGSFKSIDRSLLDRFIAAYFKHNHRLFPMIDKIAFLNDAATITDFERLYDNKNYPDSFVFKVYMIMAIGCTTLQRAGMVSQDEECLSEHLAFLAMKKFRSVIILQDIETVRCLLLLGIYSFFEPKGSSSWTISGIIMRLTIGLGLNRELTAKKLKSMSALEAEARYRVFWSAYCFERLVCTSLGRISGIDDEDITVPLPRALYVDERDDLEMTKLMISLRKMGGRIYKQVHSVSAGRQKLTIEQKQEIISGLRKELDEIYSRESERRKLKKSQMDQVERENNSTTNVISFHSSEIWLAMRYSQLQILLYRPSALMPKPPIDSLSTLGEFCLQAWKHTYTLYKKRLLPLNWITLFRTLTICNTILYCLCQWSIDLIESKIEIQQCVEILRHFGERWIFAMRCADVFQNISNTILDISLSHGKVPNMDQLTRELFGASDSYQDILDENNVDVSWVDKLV
# Test: PBM E-score (8-mer binding enrichment) (E-score (-0.5 to 0.5)); higher = stronger / more preferred TF binding
# Conditions: protein concentration: 200 nM; construct: GST-full length
# Description: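 Universal 'all 10-mer' protein binding microarrays (Agilent AMADID 015681) probed with GST-tagged S. cerevisiae TFs (full-length or DBD) made by in vitro transcription/translation (PURExpress), about 100-200 nM. Bound TF was detected with fluorescent anti-GST. Each ungapped 8-mer (which stands for itself and its reverse complement) is scored by the PBM enrichment score (E-score), a modified Wilcoxon-Mann-Whitney statistic from -0.5 to +0.5, computed with the Universal PBM Analysis Suite. Scale: above 0.35 generally sequence-specific binding.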
row,Sequence,PBM E-score
1,CCTTGGTA,0.0875
2,ATACCCCG,0.392
3,CTTCCCCA,-0.184
4,CACTCCGC,0.307
5,GGCACTGA,0.00323
6,ACCCGTGC,-0.0288
7,GGGGGTAA,0.248
8,CACCTGTA,-0.208
9,AACCGCCC,0.107
10,CGTTCCGC,0.226
11,ACTGTTAC,-0.163
12,GGTCGCGA,-0.0386
13,CGCGGTGC,0.378
14,GTGGCACA,-0.325
15,ACCCCGCC,0.463
16,AACCCTCC,-0.0222
17,GGGCTAAC,-0.0393
18,AACCCCCG,0.401
19,CCGAGGAG,0.0924
20,ATACCGAT,0.353
21,ACCCCCGC,0.398
22,CACCGGCC,0.318

row,Sequence,PBM E-score
1,AGGTGCGA,0.0754
2,CTGCGGTA,0.254
3,AGGTCCTG,-0.205
4,AACCCGAC,0.347
5,CGCCGCGA,0.289
6,CATAAAGC,-0.0703
7,ATCCAAAT,-0.103
8,AAAGCGGA,0.352
9,AGCGGTGC,0.396
10,GAAGGCAA,-0.234
11,ATAAGTAC,0.133
12,CCACCGCA,0.245
13,AAACTCCG,0.463
14,AACCGCCA,0.167
15,GGGCGGAC,0.408
16,CCGGGTCA,0.176
17,CACCGCGG,0.419
18,CACCGGAG,0.379
19,CCAGAACG,-0.0165
20,TTTCAAAA,-0.0616
21,AATTGCCG,0.354
22,AGGTTTTA,0.0721

row,Sequence,PBM E-score
1,ATCGGATG,0.168
2,ACGGGGCC,0.221
3,GACCGCGA,0.31
4,CATCACCG,0.251
5,CTTCGAGC,-0.0166
6,CACCAGCG,-0.06
7,CCGCGGGC,0.335
8,CGGCGCGA,0.373
9,GCACCACA,-0.0487
10,CATGACCA,-0.378
11,CAACACTG,-0.305
12,TAGCTGCA,-0.191
13,AGCTCCGA,0.405
14,CTAGCGTC,0.0861
15,ATCTCCCG,0.124
16,AGTCGGCG,0.239
17,ATGCCGAG,0.147
18,AGCTATCG,-0.103
19,CAAAGTAG,-0.164
20,AGACCGCC,0.364
21,CCTGATAA,-0.0146
22,AGGTCGGA,0.326

row,Sequence,PBM E-score
1,ACCGGTAT,0.336
2,CGGTGCAC,0.0634
3,CCGCGGAA,0.265
4,CTCCACAG,-0.313
5,CTCCGGAC,0.381
6,ACAGTTAC,-0.0633
7,CCGACAAG,0.266
8,GCTGACCA,-0.169
9,AGTCCCGA,0.342
10,CAAGACCG,0.312
11,CGCCGTTA,0.356
12,GCCCCGAC,0.371
13,AACCGGCG,0.313
14,AAAACACG,-0.0278
15,GGGCCCTA,-0.0134
16,ACCCCAAA,-0.179
17,CCCTGCAG,-0.0201
18,CCTCCGTC,0.195
19,GTCTTTTA,-0.0581
20,GGAGTTTA,0.362
21,AACCGTCC,-0.0366
22,AGATGCGA,0.0797

row,Sequence,PBM E-score
1,ACGAGGCA,-0.206
2,CATCCCGC,0.155
3,AGGACTTC,-0.196
4,AATCCGCG,0.21
5,CGCCGACC,0.345
6,GGGCCTAC,0.066
7,GGGGCGGA,0.293
8,AACCCGTC,0.183
9,ACGTCCGC,0.367
10,CACACCTC,-0.0997
11,GCCAGCGC,-0.00309
12,ATGCGACC,0.0704
13,CAGCGCCG,0.299
14,ACCACCCA,-0.217
15,AACGAGGG,-0.19
16,ACTCCGCG,0.357
17,AACCCGTG,-0.0372
18,CAGTCAAG,-0.338
19,AGACCCGA,0.287
20,ACTGAAGG,-0.139
21,CCCGCCGC,0.347

# Source: the supplement of paper PMC3334620
